Results from PubChem BioAssay AID1159580 (chemical genetic matrix, 2015).
Among all 5,500 compounds or so, about 2,000 (36%) were called active. Inconclusive results (about 18%) are left out. Rule as the data show it: active = normalized growth mostly below about 0.91 (no sharp cut-off); inconclusive = no clear call, values can overlap the other calls; inactive = mostly above about 0.92. This is one part of the list.

Test: chemical genetic growth profiling, strain panel (AID 1159580);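 also: tested at 20 µM; growth read once vehicle control cultures reached saturation at 30 °C; 1 = growth at the plate median or of vehicle wells; lower values mean less growth of the strain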
Settings: S. cerevisiae deletion strains, growth OD

Measured: normalized growth

C#C[C@@H]1CC2C3CCC4=C[C@@H](OC(C)=O)CCC4C3CC[C@]2(C)[C@H]1OC(C)=O (stereo partly drawn)
inactive: locus YHR030C, strain SLT2, hits give low values 1 | locus YHR079C, strain IRE1, hits give low values 0.929 | locus YJL095W, strain BCK1, hits give low values 0.951 | locus YJR066W, strain TOR1, hits give low values 0.947 | locus YLR113W, strain HOG1, hits give low values 0.912 | locus YNL183C, strain NPR1, hits give low values 0.903 | locus YOR231W, strain MKK1, hits give low values 0.946 | locus YPL256C, strain CLN2, hits give low values 0.936
